From PubChem BioAssay
Pf growth 96h: Primary qHTS for delayed death inhibitors of the malarial parasite plastid, 96 hour incubation | Potency, µM (series often up to 28.7 µM), without a hit: at the top dose activity change, negative = inhibition, most hits filed as inhibitors | 6.9% of 320,000 active | P. falciparum luciferase reporter growth, 96 h; further: potency means the concentration at half of the fitted maximal effect; on the % scale 0 is the no-effect control and ±100 the full control effect
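Cell-based qHTS: luciferase-tagged P. falciparum in erythrocytes (2% hematocrit, 0.05% parasitemia final) incubated with compounds for 96 hours, 37 C, 5% CO2; luciferase detection reagent then added and luminescence measured.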
Shiga inhibitor: A qHTS for Small Molecule Inhibitors of Shiga Toxin | Vero cells, Shiga toxin protein synthesis inhibition reporter | inhibition, % at 38.7 µM | AID 2315, 2010 | 9.2% of 290,000 active; in the data active means inhibition mostly above about 28%, no sharp cut-off; inactive means mostly below about 43%; further: 0% is about no effect
CHX counter: Cycloheximide Counterscreen for Small Molecule Inhibitors of Shiga Toxin; max response, %; cell reporter, cycloheximide protein synthesis inhibition counterscreen; 12% of 300,000 active; AID 2314, 2010; in the data active means max response mostly above about 13%, no sharp cut-off; inactive means mostly below about 14%; further: read at 38.3 µM for the half of the compounds with a filed dose; 0% is about no effect
Pf growth 48h: Primary qHTS for delayed death inhibitors of the malarial parasite plastid, 48 hour incubation | P. falciparum luciferase growth in erythrocytes, 48 h | Potency, µM (titrated, usually from 28.7 µM), without a hit: at the top dose activity change, negative = inhibition, usual class: inhibitors | 5.9% of 310,000 active | AID 504832, 2011; further: potency means the concentration at half of the fitted maximal effect; on the % scale 0 is the no-effect control and ±100 the full control effect
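Here the parasites carry a stable luciferase gene and grow inside erythrocytes in Albumax-based RPMI medium with compound for one erythrocytic cycle. Activity is scored as loss of luminescent signal.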
An asterisk follows results filed as active; i = inactive; ? = inconclusive; · = no result given; + = active, no number; [ ] = another dose, or the depositor's remark. A selection: hits, their analogues and other compounds. The true share with any hit is near 21%. Unless noted, the call rests on the fitted dose curve; in most records, active means well fitted inhibition curve with a large enough effect; inconclusive means small, poorly fitted or top-dose-only effect, or another doubt; inactive means no such curve, though single readings can be large or run the other way.

SMILES	Pf growth 96h	Shiga inhibitor	CHX counter	Pf growth 48h
O=C(Cc1ccc(S(=O)(=O)N2CCCCC2)cc1)NCc1ccc(Cl)cc1	-47%	·	·	?
CC(NC=C1C(=O)OC(C)(C)OC1=O)C(=O)O (stereo not given)	9.3µM*	-9	-5	23%
COc1ccc(-c2c[n+]3c4n2CCCCC4=C(c2ccc(Br)cc2)C3)cc1	2.1µM*	-12	-5	3.7µM*
Nc1nccc(/C=C/c2c(F)cccc2Cl)n1	44%	68*	28*	39%
Cc1cc(SCC(=O)c2cccs2)n2nc(C)c(-c3ccccc3)c2n1	0%	39*	39*	?
CSc1ncc(C(=O)Nc2ccc(C(C)=O)cc2)c(C)n1	2.6µM*	80*	35*	?
CC(C)c1nnc(NC(=O)c2cccc(NC(=O)C(F)(F)F)c2)s1	49%	84*	47*	362%
CCOC(=O)NC(=O)CSc1nnnn1-c1ccccc1	?	1	-3	-1%
Cc1c(C(=O)NCCCN2CCCCC2)oc2ccc3c(c12)C(O)CC1(CCCCC1)O3 (stereo not given)	22%	-9	-2	8.3µM*
COc1ccc2nc(/C=N/NC(=O)[C@H](C)NC(=O)OC(C)(C)C)ccc2c1	34%	+	16*	35%
CC(C)Nc1ncnc2c1cnn2-c1ccccc1	81%	24*	23*	171%
CCN(CC)CCNC(=O)c1ccc(CS(=O)(=O)c2ccccc2C)o1	27%	-6	-4	-14%[0.00184 µM]
CSc1cccc(-n2cc(-c3ccc4c(c3)OCO4)[nH]c2=O)c1	?	83*	29*	43%
COc1ccc(/C=C/C(=O)NC2CCCCC2C)cc1 (stereo not given)	?	·	12	4%
N#C/C(=C\c1ccc(-c2ccc(C(=O)O)cc2)o1)C(=O)Nc1ccc(F)cc1	9.3µM*	21	-3	-17%
Cc1ccc(-n2nc(C)c(=O)c(-c3ccccc3)c2NC(=O)c2cccs2)cc1	-16%	31	-2	20%
O=C(CSc1nnc(-c2ccccc2F)o1)NC(=O)Cc1ccccc1	36%	·	·	21%
COc1ccc(/C=C2\SC(=O)N(CCNC(=O)Cn3cnnn3)C2=O)cc1	·	157*	32*	208%
Cc1cc(C(=O)N/N=C/c2ccc([N+](=O)[O-])o2)c(C)o1	3.3µM*	-2	1	3.7µM*
O=C(COC(=O)c1c(F)cccc1F)Nc1ccc2c(c1)OCO2	35%	·	·	56%
O=C(Nc1ccccc1)C1=C[C@H](c2csc3ccccc23)C[C@H](OCCCCO)O1	8.3µM*	6	12*	?
O=C(Nc1cc(Br)ccc1O)c1cc(-c2ccccc2)on1	?	27	14*	2.1µM*
COc1cccc(CC2(CO)CCCN(Cc3[nH]c4ccc(C)cc4c3C)C2)c1 (stereo not given)	5.9µM*	2	-3	9.3µM*
Cc1ccc(NC(=S)NNC(=S)Nc2ccc(C)cc2C)cc1	118%	-9	-1	34%
COc1ccccc1Nc1c([N+](=O)[O-])cc(C)cc1[N+](=O)[O-]	10µM*	23	-2	4%
SMILES	Pf growth 96h	Shiga inhibitor	CHX counter	Pf growth 48h
CCOc1cc(C(=S)N2CCOCC2)ccc1OC(=O)c1cc(OC)c(OC)c(OC)c1	130%	-2	-1	28%
Cc1ccc(C(=O)Nc2cc3c(oc2=O)CCCC3=O)cc1	226%	75*	45*	102%
Cc1onc(-c2c(Cl)cccc2Cl)c1C(=O)N/N=C(\N)COc1ccc(Cl)cc1	?	20	-3	2.3µM*
CCC1CCCCN1C(=O)COc1c(Br)cc(Br)c2cccnc12 (stereo not given)	?	-7	-2	?
Cn1nnnc1SCC(=O)c1ccco1	30%	-6	19	·
CCCN(CC1CC1)C(=O)CSc1ncnc2sccc12	22%	20	-2	-6%
Fc1ccc(C2Nc3cccc4cccc(c34)N2)cc1	-1%	14	5	?
COc1cc2c(cc1OC)CN(c1ccc(F)cc1[N+](=O)[O-])CC2	15%	72*	30*	3%
COc1ccc(/C=N/NC(=O)c2nc(-c3ccccc3)n(-c3ccccc3)n2)cc1	?	-7	-1	6%
CC1(C)CC(=O)C=C(c2cccc(O)c2)C1	38%	·	·	40%
COc1ccc(OCCN(C)Cc2ccccc2)cc1	-46%	21	8	28%
NC(=O)c1ccccc1NC(=O)CS(=O)(=O)Cc1ccccc1	9.3µM*	54	-4	24%
CN(Cc1ccccc1)C(=O)c1[nH]cnc1C(=O)N[C@@H](Cc1ccccc1)C(=O)OC(C)(C)C	?	5	0	32%
COc1ccc(NC(=O)c2c(C)noc2-c2snnc2C)cc1	2.9µM*	-15	11	13µM*
COc1cc2c(cc1OC)CN(C1CC(=O)N(c3c(C)cccc3C)C1=O)CC2 (stereo not given)	?	20	-3	6.6µM*
